From PubChem
Rab9 promoter act: Rab9 promoter activation. 2.8% of 320,000 active. Potency, µM (series often up to 9.22 µM), actives largely listed as activators. Huh7 Rab9 promoter-luciferase reporter, luminescence, 24 h; also: nearly all actives have a fitted effect of over 60% in size
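Huh7 cells stably carrying a Rab9 promoter-luciferase reporter, 1500 cells per well in OP-MEM I with 10% FBS, treated with compound 24 hours at 37C. Luciferase activity read by luminescence after 10 minutes with Amplite reagent.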
KinaseGlo FLuc: Kinase-Glo luciferase inhibition (counter-screen); Q27757; Kinase-Glo luciferase, ATP luminescence, 8 min; Potency, µM (series often up to 38.3 µM), actives largely listed as inhibitors; 0.28% of 200,000 active; also: nearly all actives have a fitted effect of over 60% in size
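Recombinant Kinase-Glo luciferase, 10 uM ATP (linear range), luciferin; imidazole pH 7.2 / KCl / MgCl2 / Tween / BSA buffer; 8 min RT; luminescence.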
FLuc modulator: firefly luciferase modulation, counter-screen for miR-21 project; purified FLuc, Km substrates, luminescence inhibition; Potency, µM (highest dose often 57.5 µM), most hits filed as inhibitors; 6.9% of 360,000 active; AID 588342; also: nearly all actives have a fitted effect of over 55% in size
Target sequence (P08659 whole entry, looked up): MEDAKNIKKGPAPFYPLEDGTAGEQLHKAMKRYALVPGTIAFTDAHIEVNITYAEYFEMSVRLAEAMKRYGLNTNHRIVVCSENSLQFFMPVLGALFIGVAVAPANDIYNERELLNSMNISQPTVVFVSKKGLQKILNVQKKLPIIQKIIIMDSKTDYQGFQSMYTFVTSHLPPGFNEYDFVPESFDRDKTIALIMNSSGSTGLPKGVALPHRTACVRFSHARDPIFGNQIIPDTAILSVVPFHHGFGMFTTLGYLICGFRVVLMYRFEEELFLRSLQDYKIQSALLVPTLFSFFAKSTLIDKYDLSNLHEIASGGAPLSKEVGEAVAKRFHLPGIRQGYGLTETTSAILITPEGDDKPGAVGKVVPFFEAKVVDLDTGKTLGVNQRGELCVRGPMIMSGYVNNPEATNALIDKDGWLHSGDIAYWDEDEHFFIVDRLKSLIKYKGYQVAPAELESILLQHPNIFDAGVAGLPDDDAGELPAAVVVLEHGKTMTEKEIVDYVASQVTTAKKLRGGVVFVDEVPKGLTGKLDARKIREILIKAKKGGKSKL
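Purified P. pyralis luciferase (10nM final) with 10uM D-luciferin and 10uM ATP (Km levels) in 50mM Tris acetate pH 7.5, 10mM Mg acetate, 0.01% Tween-20, 0.05% BSA; qHTS 6-point titration, ~60 µM downward; luminescence read.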
NPC1 promoter act: NPC1 promoter activation | 2.4% of 320,000 active | Huh7 NPC1 promoter luciferase reporter, 24 h | AID 485313 | Potency, µM (top dose mostly 9.22 µM), hits mostly activators; also: nearly all actives have a fitted effect of over 60% in size
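Readout is luciferase luminescence, reflecting NPC1 promoter activation in stably transfected Huh7 cells after 24 h compound exposure at 37 °C in reduced-serum medium with 10% FBS.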
ELG1 genotox: genotoxicity induction in ELG1-luciferase HEK293T cells. HEK293T ELG1-luciferase reporter, luminescence, 16 h. Potency, µM (series often up to 46 µM), most hits filed as activators. 1.3% of 330,000 active; also: nearly all actives have a fitted effect of over 60% in size
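HEK293T cells expressing luciferase-tagged ELG1 were treated with compound or DMSO for 16 hr at 37°C. Luciferase activity was then read after 30 min with ONE-Glo at room temperature; rising signal flags genetic stress.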
SMN2 splice enh: enhancers of SMN2 splice variant expression; HEK293 SMN2-luciferase splicing reporter, luminescence, 30-36 h; Potency, µM (titrated, usually from 46.1 µM), usual class: activators; 2.8% of 210,000 active; AID 1458; also: nearly all actives have a fitted effect of over 55% in size
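HEK293 cells carry an SMN2 minigene-luciferase reporter in which exon 7 inclusion puts luciferase in frame. Cells were seeded at 2000 cells/well, attached for 10-12 hours, then exposed to compounds for 30-36 hours at 37C before ONE-Glo luminescence.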
Of the large screens only hits and unclear results are named; the others gave an inactive call. Only some compounds are listed: those with a hit (about 7.5% of all), similar ones and a draw of the others. Calls follow the shape of the dose curve; as a rule, active = well fitted curve in the direction sought with a large enough effect; inconclusive = small, poorly fitted or top-dose-only effect, or another doubt; inactive = no such curve, though single readings can be large; an effect the other way counts as inactive or inconclusive.

COc1cc(/C=N/Nc2cc(C)nc(N)n2)ccc1O	FLuc modulator 9.53µM, ELG1 genotox inconclusive (no result: KinaseGlo FLuc, SMN2 splice enh)
CC(=O)N1CCCc2cc(S(=O)(=O)N(C)CC(=O)Nc3ccc(F)c(Cl)c3)ccc21	none (no result: Rab9 promoter act, KinaseGlo FLuc, NPC1 promoter act, ELG1 genotox, SMN2 splice enh)
O=C(COC(=O)c1ccco1)NCCNC(=O)COC(=O)c1ccco1	none (no result: KinaseGlo FLuc, SMN2 splice enh)
CC[N+]1(C)C2CCC1CC(OC(=O)[C@H]1CCC(C(=O)OC3CC4CCC(C3)[N+]4(C)CC)(c3ccccc3)c3ccccc31)C2 (some centres not stated)	none (no result: Rab9 promoter act, KinaseGlo FLuc, FLuc modulator, NPC1 promoter act, ELG1 genotox)
O=C(NNC(=O)C1CC2CCC1C2)c1sc2ccccc2c1Cl (configuration not stated)	Rab9 promoter act inconclusive, FLuc modulator 23.9µM, NPC1 promoter act inconclusive, SMN2 splice enh 22.4µM
CCOC(=O)c1sc(SCC(=O)Nc2ccc(N(C)C)cc2)nc1N	FLuc modulator 6µM
COc1cccc(CS(=O)(=O)c2ccccc2)c1	none (no result: Rab9 promoter act, FLuc modulator, NPC1 promoter act, ELG1 genotox)
Cc1cc(=O)oc2cc(NC(=O)c3ccc(OC(F)F)cc3)ccc12	Rab9 promoter act inconclusive, NPC1 promoter act inconclusive, ELG1 genotox 4.47µM (no result: KinaseGlo FLuc, SMN2 splice enh)
COc1ccc(NC(=O)c2ccc3[nH]c(C)cc(=O)c3c2)cc1	none (no result: Rab9 promoter act, KinaseGlo FLuc, NPC1 promoter act, ELG1 genotox, SMN2 splice enh)
CCOc1cc(/C=N\Nc2nc(-c3ccc(C)cc3)c(NC(C)=O)s2)ccc1O	FLuc modulator 27µM (no result: KinaseGlo FLuc, SMN2 splice enh)
Cc1ccc2c(c1)c1ncnc(N3CCN(c4ccccc4)CC3)c1n2C	none
CC1CCCCN1Cc1c(O)ccc2c(=O)c(-c3nc4ccccc4s3)coc12 (configuration not stated)	FLuc modulator 21.3µM (no result: KinaseGlo FLuc, SMN2 splice enh)
Cc1ccccc1OCC(=O)Nc1ccc(-c2nc3ccccc3o2)cc1	none (no result: Rab9 promoter act, KinaseGlo FLuc, NPC1 promoter act, ELG1 genotox, SMN2 splice enh)
CCn1c2ccc(C)cc2c2nc3cc(C(=O)O)ccc3nc21	Rab9 promoter act inconclusive, FLuc modulator 27µM, ELG1 genotox inconclusive
Cc1ccc(NC(=O)C2CCCN(c3ncccn3)C2)cc1F (configuration not stated)	Rab9 promoter act inconclusive, FLuc modulator 10.7µM, NPC1 promoter act 3.55µM, ELG1 genotox 9.2µM, SMN2 splice enh 17.8µM
CCOCCn1cnc2sc(C(=O)Nc3nc(C)c(C(=O)OCC)s3)c(C)c2c1=O	FLuc modulator 2.39µM
CCOC(=O)c1c(C)[nH]c(C2=NNC(=NC3CC3)SC2)c1C	Rab9 promoter act inconclusive, FLuc modulator 0.6µM, NPC1 promoter act inconclusive, ELG1 genotox 0.58µM
Fc1cc(Cl)c(OCc2noc(-c3ccsc3)n2)c(Cl)c1	Rab9 promoter act 3.2µM, FLuc modulator inconclusive, NPC1 promoter act inconclusive (no result: KinaseGlo FLuc, SMN2 splice enh)
Cc1nn2cc(-c3ccc(N)cc3)nc2s1	Rab9 promoter act 1µM, FLuc modulator 10.7µM, NPC1 promoter act 1µM, ELG1 genotox inconclusive, SMN2 splice enh 12.6µM
CCCCc1ccc(NC(=O)C2(C)Cc3ccccc3C(=O)O2)cc1 (configuration not stated)	none (no result: Rab9 promoter act, KinaseGlo FLuc, NPC1 promoter act, ELG1 genotox)
O=C(Nc1ccc(NC(=O)C2CCCCC2)cn1)c1ccco1	Rab9 promoter act 0.45µM, FLuc modulator 1.7µM, NPC1 promoter act 0.71µM, ELG1 genotox 0.65µM (no result: KinaseGlo FLuc, SMN2 splice enh)
Cc1cc(C(=O)Cn2nc(C(=O)O)c3ccccc3c2=O)c(C)n1-c1ccc(F)cc1	FLuc modulator 2.7µM, ELG1 genotox inconclusive, SMN2 splice enh inconclusive
CCOc1ccc(-c2cc(C(=O)NCCCN3CCCC3)c3ccccc3n2)cc1	FLuc modulator 12µM (no result: KinaseGlo FLuc, SMN2 splice enh)
CCN(CCn1cccn1)C(=O)CCc1nnc(C2(c3ccc(Cl)cc3)CCC2)o1	Rab9 promoter act inconclusive, FLuc modulator 17µM (no result: SMN2 splice enh)
O=C1c2ccccc2NC(c2ccc(-c3ccc(Br)cc3)o2)N1O (configuration not stated)	none
O=[N+]([O-])c1ccccc1OCCCN1CCOCC1	none
COc1cccc2c1cc1c(=O)n(CC(=O)N3CCN(c4ccc(Cl)cc4)CC3)nc(C)n12	none (no result: Rab9 promoter act, KinaseGlo FLuc, NPC1 promoter act, ELG1 genotox)
Cc1cc(Cl)ccc1OCCCC(=O)N1CCCCC1	Rab9 promoter act inconclusive, FLuc modulator 21µM, NPC1 promoter act inconclusive, ELG1 genotox inconclusive
CCCCCOC(=O)NCC(O)c1ccccc1 (configuration not stated)	Rab9 promoter act 4.5µM, FLuc modulator 13µM, NPC1 promoter act 2.5µM, ELG1 genotox inconclusive, SMN2 splice enh inconclusive
O=C(COC(=O)CCC(=O)c1ccc2c(c1)OCCO2)NCc1ccc2c(c1)OCO2	FLuc modulator 11µM
COc1ccccc1CNC(=O)c1cc2cc(C)ccc2n1C	none (no result: Rab9 promoter act, KinaseGlo FLuc, NPC1 promoter act, ELG1 genotox, SMN2 splice enh)
O=C(NC(=S)Nc1nc2ccccc2s1)c1cccs1	Rab9 promoter act 3.55µM, FLuc modulator 1.07µM, NPC1 promoter act inconclusive, ELG1 genotox inconclusive, SMN2 splice enh 2µM
Cc1cc(C)nc(Nc2n[nH]c(-c3ccc(N)cc3)n2)n1	Rab9 promoter act 3.5µM, FLuc modulator 9.5µM, NPC1 promoter act 1.6µM, ELG1 genotox 7.3µM, SMN2 splice enh inconclusive
COc1cc(/C=N/Nc2ccccc2[N+](=O)[O-])ccc1OC(=O)c1ccccc1F	Rab9 promoter act 3.16µM, KinaseGlo FLuc inconclusive, FLuc modulator 9.53µM, NPC1 promoter act 3.98µM, ELG1 genotox 2.59µM, SMN2 splice enh 6.31µM
COc1ccc(C(=O)COC(=O)c2cc(=O)c3ccccc3o2)cc1	none (no result: Rab9 promoter act, KinaseGlo FLuc, FLuc modulator, NPC1 promoter act, SMN2 splice enh)
COc1ccc(-n2nc(C(=O)NCC(=O)N(C)Cc3ccccc3)c3ccccc3c2=O)cc1	FLuc modulator 17µM (no result: KinaseGlo FLuc, SMN2 splice enh)
Cc1ccccc1OCC(=O)Nc1sc2c(c1C(=O)OC(C)C)CCCC2	none (no result: Rab9 promoter act, KinaseGlo FLuc, NPC1 promoter act, ELG1 genotox)
Cc1ccc2oc(-c3cccc(NC(=O)c4ccc(Br)o4)c3C)nc2c1	FLuc modulator 7.6µM
